According to PubChem BioAssay (Tox21):
Records with an inconclusive call do not appear. Active and inactive are the calls of the source. Unless noted, the call rests on the fitted dose curve; in most records, active means well fitted curve in the direction sought with a large enough effect in the repeat runs; inconclusive means weak or mixed curves; inactive means no such curve, though single readings can be large; an effect the other way counts as inactive or inconclusive.

Columns and labels:
[1] = qHTS assay to identify small molecule agonists of the hypoxia (HIF-1) signaling pathway - cell viability counter screen (AID 1224844; calls by dose curve; further: nearly all actives have a fitted effect of over 50% in size)
Method in brief: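 ME-180 HRE-bla cells, 2,000/well, 0.5% dialyzed FBS; 5 hr settle, 17 hr compound at 37C/5% CO2; CCF4-AM reporter read first, then CellTiter-Glo luminescence after 30 min RT.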

[2] = qHTS assay to identify small molecule agonists of H2AX (AID 1224845; active means well fitted activation curve with a large enough effect in the signal ratio in the repeat runs, not every such curve was filed as active; the % refers to the signal ratio)
Method in brief: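 Phospho-H2AX Ser139 measured by HTRF (ex 320 nm; em 665 and 620 nm) after 24 hr antibody incubation. Compounds, 15 concentrations, 0.76% DMSO, were applied to CHO-K1 cells for 3hr at 37C before lysis.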

[3] = qHTS assay to identify small molecule agonists of the hypoxia (HIF-1) signaling pathway (AID 1224846; active means well fitted activation curve with a large enough effect in the signal ratio in the repeat runs, not every such curve was filed as active; the % refers to the signal ratio)
Method in brief: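 Cell line: CellSensor HRE-bla ME-180; 2,000 cells/well; 0.5% dialyzed FBS; 5 h preincubation; DMSO compound pin transfer; 17 h, 37C, 5% CO2; CCF4-AM added; bla FRET signal scored for activation.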

[4] = qHTS assay to identify small molecule agonists of H2AX - cell viability counter screen (AID 1224847; calls by dose curve; further: top concentration of the series differs between compounds; nearly all actives have a fitted effect of over 30% in size)
Method in brief: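 Compounds tested at 15 concentrations were incubated 3 hr at 37C with wild-type CHO-K1 cells; cellular ATP-based luminescence (CellTiter-Glo) indicated viability.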

[5] = qHTS RealTime-Glo MT Cell Viability Assay in HepG2 cells - 24 hour (AID 1224867); further: nearly all actives have a fitted effect of over 50% in size
Method in brief: (§1)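 qHTS, HepG2, 600 cells/well, RealTime-Glo (NanoLuc + prosubstrate) added with cells; 5 h preincubation; DMSO compound addition; 37 C; luminescence at 0/8/16/24/32/40 h.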

[6] = qHTS RealTime-Glo MT Cell Viability Assay in HEK293 cells - 32 hour (AID 1224868); further: top concentration of the series differs between compounds; nearly all actives have a fitted effect of over 50% in size
Method in brief: (§2)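 Assay medium contained NanoLuc luciferase plus cell-permeant prosubstrate, added with HEK293 cells at 600 cells/well. After 5 h at 37 C/5% CO2 compounds were added; plates stayed at 37 C for 40 h with serial luminescence reads.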

[7] = qHTS RealTime-Glo MT Cell Viability Assay in HepG2 cells - 40 hour (AID 1224870); further: nearly all actives have a fitted effect of over 50% in size
Method in brief: (§3)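 Real-time viability: cells seeded at 600 per well together with NanoLuc and cell-permeant prosubstrate, compounds added after 5 h incubation. Luminescence tracked at 0, 8, 16, 24, 32 and 40 h of exposure.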

[8] = A CellTox Green Cytotoxicity Assay to monitor cytotoxicity in HEK293 cells - 40 hour (AID 1224871); further: nearly all actives have a fitted effect of over 45% in size; further: potency means the concentration at half of the fitted maximal effect
Method in brief: (§4)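 Nonlytic real-time cytotoxicity: HEK293 + CellTox Green reagent plated, 5 h preincubation, pintool compound addition (23 nL in DMSO), 37 C for 40 h, fluorescence measured at successive time points.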

[9] = qHTS RealTime-Glo MT Cell Viability Assay in HEK293 cells - 16 hour (AID 1224872); further: nearly all actives have a fitted effect of over 50% in size; further: potency means the concentration at half of the fitted maximal effect
Method in brief: as §2

[10] = qHTS RealTime-Glo MT Cell Viability Assay in HepG2 cells - 8 hour (AID 1224873); further: nearly all actives have a fitted effect of over 55% in size
Method in brief: as §3

[11] = qHTS RealTime-Glo MT Cell Viability Assay in HEK293 cells - 40 hour (AID 1224874); conditions: RealTime-Glo luminescence; max response: stronger effect = lower value; further: nearly all actives have a fitted effect of over 50% in size; further: potency means the concentration at half of the fitted maximal effect
Method in brief: (§5)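 Cells were seeded together with NanoLuc luciferase and a prosubstrate that viable cells reduce to a luciferase substrate. After a 5 h incubation at 37 C/5% CO2, compounds were added and luminescence was measured repeatedly during 40 h of treatment.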

[12] = A CellTox Green Cytotoxicity Assay to monitor cytotoxicity in HEK293 cells - 24 hour (AID 1224875); further: nearly all actives have a fitted effect of over 45% in size
Method in brief: as §4

[13] = A CellTox Green Cytotoxicity Assay to monitor cytotoxicity in HepG2 cells - 16 hour (AID 1224876); further: nearly all actives have a fitted effect of over 45% in size
Method in brief: (§6)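 Read-out is fluorescence of a cyanine dye excluded from live cells that stains DNA of dead HepG2 cells, with signal proportional to cytotoxicity. Plates were read at 0, 8, 16, 24, 32 and 40 h after compound addition.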

[14] = qHTS RealTime-Glo MT Cell Viability Assay in HepG2 cells - 32 hour (AID 1224877); further: nearly all actives have a fitted effect of over 55% in size
Method in brief: as §1

[15] = A CellTox Green Cytotoxicity Assay to monitor cytotoxicity in HepG2 cells - 24 hour (AID 1224878); further: nearly all actives have a fitted effect of over 45% in size
Method in brief: as §6

[16] = A CellTox Green Cytotoxicity Assay to monitor cytotoxicity in HepG2 cells - 40 hour (AID 1224879); further: nearly all actives have a fitted effect of over 40% in size
Method in brief: as §6

[17] = qHTS RealTime-Glo MT Cell Viability Assay in HEK293 cells - 0 hour (AID 1224880)
Method in brief: as §5

[18] = A CellTox Green Cytotoxicity Assay to monitor cytotoxicity in HEK293 cells - 0 hour (AID 1224869); further: nearly all actives have a fitted effect of over 50% in size
Method in brief: as §4

[19] = qHTS assay to identify small molecule antagonists of the estrogen related receptor (ERR) signaling pathway from Tox21 library (AID 1224848); further: nearly all actives have a fitted effect of over 50% in size; further: potency means the concentration at half of the fitted maximal effect
Method in brief: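 Reading was by luminescence 30 min after ONE-Glo addition. Before that, ERR cells at 2,000 per well had rested 6 h at 37 C/5% CO2 and then received pin-tooled compounds in DMSO for 18 h at 37 C.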

[20] = qHTS assay to identify small molecule agonists of the estrogen related receptor (ERR) signaling pathway from Tox21 library (AID 1224849; calls by dose curve; further: nearly all actives have a fitted effect of over 15% in size); conditions: ERR reporter cell line, ONE-Glo luciferase, 18 h; at 92.4 µM (top of the series) unless noted
Method in brief: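 ERR cells, 6 h pre-incubation 37 C/5% CO2; cpd in DMSO pinned; 18 h 37 C; ONE-Glo added, 30 min RT; luminescence read. Agonist mode, qHTS.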
On the % scale 0 is the no-effect control and ±100 the full control effect.

Fc1cccc(Cl)c1CCl
inactive: Potency [1] | Potency [2] | outcome [3] | Potency [4] | Potency [5] | Potency [6] | Potency [7] | Potency [8] | Potency [9] | Potency [10] | max response [11] -1.59% | Potency [12] | Potency [13] | Potency [14] | Potency [15] | Potency [16] | Potency [17]

CCCSP(=O)(OCC)SCCC
inactive: Potency [1] | Potency [2] | outcome [3] | Potency [4] | Potency [5] | Potency [7] | Potency [8] | Potency [9] | Potency [10] | max response [11] -0.268% | Potency [12] | Potency [13] | Potency [14] | Potency [16]

Cc1cc(Cl)ccc1O[C@H](C)C(=O)O
inactive: Potency [1] | Potency [2] | outcome [3] | Potency [4] | Potency [5] | Potency [18] | Potency [8] | Potency [9] | Potency [10] | max response [11] -1.32% | Potency [12] | Potency [13] | Potency [14] | Potency [15] | Potency [16] | Potency [17]

C=COCCCl
inactive: Potency [1] | Potency [2] | outcome [3] | Potency [19] | activity change, positive = activation [20] 14.7% | Potency [5] | Potency [6] | Potency [18] | Potency [8] | Potency [9] | Potency [10] | max response [11] 15.2% | Potency [12] | Potency [13] | Potency [14] | Potency [15] | Potency [16] | Potency [17]

Clc1ccc(Oc2ccccc2)cc1
inactive: Potency [1] | Potency [2] | outcome [3] | Potency [4] | Potency [5] | Potency [6] | Potency [18] | Potency [9] | Potency [10] | max response [11] -29.2% | Potency [13] | Potency [14] | Potency [15] | Potency [16] | Potency [17]

CCCCCCCCCCCCCN1CC(C)OC(C)C1 (stereo unspecified)
inactive: Potency [1] | Potency [2] | outcome [3] | Potency [4] | Potency [5] | Potency [6] | Potency [7] | Potency [8] | Potency [9] | Potency [10] | max response [11] -1.65% | Potency [12] | Potency [13] | Potency [14] | Potency [15] | Potency [16] | Potency [17]

Oc1c(Cl)c(Cl)cc(Cl)c1Cl
active: Potency [19] 37.5 µM | Potency [8] 42.5 µM | Potency [9] 47.6 µM | Potency [11] 47.6 µM
inactive: Potency [1] | Potency [2] | outcome [3] | activity change, positive = activation [20] -59.9% | Potency [5] | Potency [18] | Potency [10] | Potency [14] | Potency [15] | Potency [16] | Potency [17]

ClC1=C(Cl)[C@]2(Cl)[C@@H]3[C@@H](Cl)[C@H](Cl)C[C@@H]3[C@@]1(Cl)C2(Cl)Cl
inactive: Potency [1] | Potency [2] | outcome [3] | Potency [19] | activity change, positive = activation [20] -5.06% | Potency [5] | Potency [6] | Potency [7] | Potency [9] | Potency [10] | max response [11] 7.93% | Potency [13] | Potency [14] | Potency [15] | Potency [16] | Potency [17]

CC(C)C(=O)Cl
inactive: Potency [1] | Potency [2] | outcome [3] | Potency [19] | activity change, positive = activation [20] -0.166% | Potency [5] | Potency [6] | Potency [18] | Potency [7] | Potency [8] | Potency [9] | Potency [10] | max response [11] 0.629% | Potency [12] | Potency [13] | Potency [14] | Potency [15] | Potency [16] | Potency [17]

Nc1ccc(Cl)cc1C(=O)c1ccccc1
inactive: Potency [1] | Potency [2] | outcome [3] | Potency [19] | activity change, positive = activation [20] 3.06% | Potency [5] | Potency [18] | Potency [7] | Potency [10] | Potency [13] | Potency [14] | Potency [15] | Potency [16]

CCCCCCCCCBr
inactive: Potency [1] | Potency [2] | outcome [3] | Potency [4] | Potency [5] | Potency [6] | Potency [18] | Potency [8] | Potency [9] | max response [11] -6.03% | Potency [12] | Potency [13] | Potency [14] | Potency [15] | Potency [16]

CC(O)C#N (stereo unspecified)
inactive: Potency [1] | Potency [2] | outcome [3] | Potency [4] | Potency [5] | Potency [6] | Potency [18] | Potency [8] | Potency [9] | Potency [10] | max response [11] -0.282% | Potency [12] | Potency [13] | Potency [14] | Potency [15] | Potency [16] | Potency [17]

COc1ccc(OC)c(CC(C)N)c1 (stereo unspecified)
inactive: Potency [1] | Potency [2] | outcome [3] | Potency [5] | Potency [6] | Potency [18] | Potency [7] | Potency [8] | Potency [9] | Potency [10] | max response [11] -2.46% | Potency [12] | Potency [13] | Potency [14] | Potency [16] | Potency [17]

Cc1ccc(OP(=O)(Oc2ccccc2)Oc2ccccc2)cc1
inactive: Potency [1] | Potency [2] | outcome [3] | activity change, positive = activation [20] -20.3% | Potency [5] | Potency [6] | Potency [18] | Potency [7] | Potency [8] | Potency [9] | Potency [10] | max response [11] -19.8% | Potency [12] | Potency [13] | Potency [14] | Potency [15] | Potency [16] | Potency [17]

Cn1cc(C2=C(c3cn(C4CCN(Cc5ccccn5)CC4)c4ccccc34)C(=O)NC2=O)c2ccccc21
inactive: Potency [1] | Potency [2] | outcome [3] | activity change, positive = activation [20] -11.8% [at 42.5 µM] | Potency [18] | Potency [8] | Potency [9] | Potency [12] | Potency [15] | Potency [17]
